Values joined by “and” are separate entries in the source; they are usually repeats but may differ in a detail not shown here. Equal values may be shown once. Screen size: about 130,000 compounds; about 350 (0.27%) were called active. The sample holds actives, similar compounds and a random draw of the others, so the mix is not that of the screen. No stated cut-off is given here; in the data, active means z-score below about -2 (passing the limit was not always enough); inactive means the rest. A structure can be active in one record and inactive in another.

The nature of this assay: PubChem AID 504770. Conditions: E. coli YBA685 rctB-dependent plasmid, OD600 growth, 3 h; stronger effect = lower value.
Regarding `O=c1c(/C=N\O)coc2ccc(F)cc12`, the z-score was 1.15 (inactive).
Next, `Cc1ccc(C(C(=O)NCc2ccccc2)N(Cc2ccco2)C(=O)Cn2nnc3ccccc32)cc1` (configuration not stated): -0.35 (inactive).
`O=C1CCCC2=C1C(c1ccccn1)C1=C(CCCC1=O)O2`: the z-score is -2.45 (active).
For `COc1cccc(/C=N/NC(=O)Cc2ccccc2)c1`, the z-score is -0.6 (inactive).
Regarding `C=CCN(CC=C)C(=O)COc1ncnc2sccc12`, the z-score was -0.3 (inactive).
For `COc1ccc(CN2CN(C(C)C)CSC2=S)cc1` the value was -1.55 (inactive); for `CC(=O)Oc1cccc2c1OC(C)(C)C2`, 1.6 (inactive); for `O=C1c2ccc(-c3nc4ccc(Cl)cc4c(=O)o3)cc2C(=O)N1CC1CCCO1` (configuration not stated), -0.25 (inactive).
For the molecule `CC(=O)NCc1n[nH]c(=O)c2ccccc12`, the z-score is -0.4 (inactive).
For the molecule `Cc1nc(/N=C(/N)NC(=O)c2ccccc2)nc2ccccc12`, the z-score was 0.6 (inactive).
Turning to `CCN1CCN(c2ccc(NC(=O)[C@H](Cc3ccccc3)N3Cc4ccccc4C3=O)cc2)CC1`, the z-score was 1.2 (inactive).
Regarding `CCN1CCN(C(=O)c2ccc(/C=C3/Sc4ccccc4N(Cc4ccccc4C)C3=O)cc2)CC1`, the z-score is 0.25 (inactive).
For `O=C1CCc2cc(S(=O)(=O)NCC3CCCO3)cc3c2N1CC3` (configuration not stated) the value was 0.8 (inactive); for `O=C1C(=O)N(CCO)C(c2ccccc2)/C1=C(/O)c1ccccc1` (configuration not stated), -0.3 (inactive); for `CCCCSc1nnc2c(=O)[nH]c(=O)[nH]c2n1`, -1.6 (inactive).
Consider `Cc1ccc(Cn2c(=O)c3ccccc3n3c(SCC4CCCO4)nnc23)cc1` (configuration not stated), for which the z-score was -0.7 (inactive).
`CC1CC(C)CN(C(=O)COC(=O)c2cccnc2Nc2ccccc2F)C1` (configuration not stated): the z-score is 0.1 (inactive).
Take `O=C(O)C(Cc1ccccc1)Nc1ncnc2sc3c(c12)CCC3` (configuration not stated): the z-score is 0.65 (inactive).
With `N#Cc1c(=O)c2nc(NCCc3ccccc3)ncc2n2c(=O)c3cc(Br)ccc3[nH]c12`, the z-score is -1.25 (inactive).
On to `COc1ccc(-c2ocnc2C(=O)O)cc1`, for which the z-score is -0.1 (inactive).
In the case of `CCc1nc2ccccc2n1CCO`, the z-score is 0.6 (inactive).
`O=C(OCC(=O)N1CCCC1)c1ccccc1OCc1ccccc1Cl`: the z-score was 0.2 (inactive).
Turning to `Cc1oc2cc(O)ccc2c(=O)c1-c1nc2ccccc2[nH]1`, the z-score was -0.6 (inactive).
Turning to `Cc1nc2c3ccccc3n3c(CCCC(=O)NCc4ccccn4)nnc3n2n1`, the z-score was 1.15 (inactive).
As for `Cc1cc(C(=O)OCC(=O)N2C(C)CCCC2C)c2ccccc2n1` (configuration not stated), the z-score was 0.05 (inactive).
For `CCCCn1c2nc3ccccc3nc2c2c(N)ncnc21`, the z-score was 0.2 (inactive).
As for `O=C1NCCCCC1NC(=S)Nc1ccccc1` (configuration not stated), the z-score was -0.25 (inactive).
Regarding `CC(=O)Oc1ccc(OC(C)=O)c2c1C1C=CC2CC1`, the z-score was 0.85 (inactive).
As to `CC1Cc2cc(S(=O)(=O)NCCC(=O)Nc3ccc(F)cc3F)ccc2N1C(=O)C1CC1` (configuration not stated), the z-score was -0.8 (inactive).
For `CS(=O)(=O)N1CCN=C1SCc1cccnc1` the value was -0.85 (inactive); for `Cc1ccc(Cn2ccsc2=NC(=O)COC(=O)Cn2c(C)csc2=O)cc1`, -3.3 (active).
Turning to `CC1CCCC(C)N1C(=O)COC(=O)c1ccccc1I` (configuration not stated), the z-score was 1.25 (inactive).
For `CC(CC(=O)OCc1ncc(-c2ccccc2)o1)c1ccccc1` (configuration not stated) the value was 0.65 (inactive); for `Nc1nc(/C(=C/CC(=O)O)C(=O)N[C@@H]2C(=O)N3C(C(=O)O)=CCS[C@H]23)cs1`, -1.1 (inactive); for `CO/N=C(/C(=O)N[C@@H]1C(=O)N2C(C(=O)O)=C(CSc3nc(=O)c(O)nn3C)CS[C@H]12)c1csc(N)n1`, -4.8 (active) and -2 (inactive).
As for `Cc1c(Sc2nc3ccccc3s2)c(=O)[nH]c2cc3c(cc12)OCO3`, the z-score was 1 (inactive).
In the case of `COc1cc(CNc2ccc3[nH]c(=O)[nH]c3c2)ccc1OCC(N)=O`, the z-score was 1.6 (inactive).
As to `CCn1c(SCC(=O)Nc2ccc3c(c2)OCCCO3)nc2cc(S(N)(=O)=O)ccc21`, the z-score is 2.15 (inactive).
Consider `CCOc1ccc(/C=c2/sc3nnc(-c4ccccc4C)n3c2=O)cc1`, for which the z-score is -0.2 (inactive).
For `CCCc1cc(=O)[nH]c2c1c(C)nn2-c1cccc(F)c1` the value was 2.25 (inactive); for `Cc1ccc2oc(-c3ccccc3C)nc2c1`, 1.9 (inactive).
Consider `Cc1ccccc1C(=O)Nc1ccccc1N1CCN(C)CC1`, for which the z-score is 0.25 (inactive).
Next, `CCCCn1c2ccccc2c2nc3ccccc3nc21`: 0.05 (inactive).
For `S=C(Nc1ccccc1)NC1CC2CCCC(C1)N2C1CC1` (configuration not stated) the value was -0.5 (inactive); for `O=C(NC1CCCC1)c1cc(-c2ccc(Br)cc2)on1`, -2.5 (active).
For `Cc1c(C(=O)NCc2ccc(OC(C)C)cc2)oc2ccc3c(c12)C=CC(C)(C)O3` the value was 0.85 (inactive); for `O=C(NC1CCCC1)c1cc(-c2ccccc2)on1`, 0.55 (inactive).
As for `CC(C(=O)O)C(C(=O)O)C(C)c1ccccc1` (configuration not stated), the z-score is -0.7 (inactive).
As to `CC1(C)COC(Nc2ccc(Cl)c(Cl)c2)=N1`, the z-score is -0.6 (inactive).
On to `O=C(Cn1c(=O)oc2cc(S(=O)(=O)NCc3ccccc3)ccc21)NC1CCCC1`, for which the z-score is 2.3 (inactive).
Take `CCC1(C)NC(=O)N(NC(=O)c2ccc(S(=O)(=O)N3CCCC3)cc2)C1=O` (configuration not stated): the z-score is 0.95 (inactive).
Next, `C=CCN(C(=O)C1CCCC1)c1nc2c(s1)CCCC2`: -1.05 (inactive).
Regarding `N#CC1=C(N)C(C#N)(C#N)C(c2cccs2)C=C1C1CC1` (configuration not stated), the z-score is -0.95 (inactive).
As to `CN(C(=O)Cn1nc(C(F)(F)F)c2c1CCC2)C1CCCCC1`, the z-score is -0.25 (inactive).
On to `COc1cc(/C=C2/C(=O)Nc3cc(Cl)ccc32)cc(OC)c1O`, for which the z-score is 0.9 (inactive).
As for `CCc1ccc(C(=O)CCC(=O)O)s1`, the z-score was -3.1 (active).
Regarding `Cc1ccc(NNC(=O)C(C)(C)O)c(C)c1`, the z-score is -0.15 (inactive).
For `Cc1cc(C(=O)COC(=O)C2CC2C)c(C)n1-c1cccc(S(=O)(=O)N2CCOCC2)c1` (configuration not stated) the value was -0.5 (inactive).
For `Cc1nc(N)nc(CSc2ccc(Cl)cc2)n1`, the z-score was 1.4 (inactive).
Consider `O=c1[nH]nc2ccccn12`, for which the z-score was 1 (inactive).
Turning to `CCCOc1ccc(C2C3=C(CCCC3=O)OC3=C2C(=O)CCC3)cc1`, the z-score was -0.45 (inactive).
In the case of `CN(C)c1ccc(/C=N/S(=O)(=O)c2ccccc2)cc1`, the z-score was -1.15 (inactive).
Next, `Cc1c(OCC#N)ccc2c3c(c(=O)oc12)CCC3`: -0.7 (inactive); `CCOC(=O)c1sc(-c2ccccc2)nc1CSc1nccn1C`: 1.15 (inactive).
As to `NS(=O)(=O)c1cc(OCC(F)(F)F)ccc1OCC(F)(F)F`, the z-score is -0.85 (inactive).
For `O=C1NN(c2ccc(Cl)c(Cl)c2)C(=O)/C1=C\C=C\c1ccccc1`, the z-score was 0.25 (inactive).
Next, `O=C(OCN1C(=O)c2ccccc2C1=O)c1ccccc1O`: 0.65 (inactive).
For `O=C(CSC1=NCCS1)Nc1cc(C(F)(F)F)ccc1Cl`, the z-score is -0.55 (inactive).
Consider `Cc1ccc(C(=O)C(C)Sc2nnc3ccccn23)cc1` (configuration not stated), for which the z-score is -0.05 (inactive).
For `CCc1ccc(C(=O)COC(=O)c2cccc(-n3cccc3)c2)s1` the value was 1.2 (inactive); for `COC(=O)c1cc2occc2n1Cc1ccc(C)cc1`, 0.3 (inactive).
With `CCOc1ccc(N=C2CSC(=O)N2)cc1`, the z-score was -0.95 (inactive).
For the molecule `C[N+]1(CC(O)COc2ccccc2F)CCOCC1` (configuration not stated), the z-score was 0.45 (inactive).
With `COC(=O)CN1C(=O)C(C)(C)Oc2ccc(C(=O)Nc3cccc(OC)c3)cc21`, the z-score is -0.45 (inactive).
For `COc1cc(OC)c(C(=O)OCC(=O)N(C)C2CCCCC2)cc1OC` the value was 0.65 (inactive); for `c1ccn2c(c1)nc1nc3nonc3nc12`, -5.05 (active); for `O=S1(=O)CC(S(=O)(=O)c2ccccc2)C(S(=O)(=O)c2ccccc2)C1` (configuration not stated), 1.15 (inactive).
Take `CC(NC(=O)CC1=NS(=O)(=O)c2ccccc2N1)c1ccccc1` (configuration not stated): the z-score was 0.8 (inactive).
For `CCOC(=O)CN1C=NS(=O)(=O)c2ccccc21`, the z-score is 0.4 (inactive).
As for `COc1ccc(C2C(C#N)(C#N)C2(C#N)C#N)cc1`, the z-score was 0.05 (inactive).
Turning to `c1ccc(-n2nnnc2Sc2nc(C3CC3)n(-c3ccccc3)n2)cc1`, the z-score was 0.25 (inactive).
Turning to `Cc1cccc(CC2(Cc3cccc(C)c3)C(=O)OC(C)(C)OC2=O)c1`, the z-score was 0.1 (inactive).
For `CC(=O)NCc1ccc(C(=O)COC(=O)c2cc(-c3ccccc3)nn2-c2ccccc2)o1` the value was 0.5 (inactive); for `Cn1cc(NC(=O)N2CCc3ccccc3C2)c2ccccc21`, 0.5 (inactive); for `O=C(CCS(=O)(=O)c1cc(Br)cc2c1N(C(=O)C1CC1)CC2)NCc1ccc(F)cc1`, -0.8 (inactive).
Turning to `Cc1ccc(-c2nnc(NCc3ccco3)c3ccccc23)cc1C`, the z-score was -0.6 (inactive).
With `N#CC1=CN(Cc2ccccc2)C=C(/C=N/Nc2ccc(F)cc2)C1`, the z-score is -0.9 (inactive).
Next, `CC(C)CNC(=O)c1ccc(N(C)C)cc1`: -1.2 (inactive); `Cc1csc(=O)n1CC(=O)OCC(=O)c1ccc(Cl)s1`: 1.15 (inactive); `CCc1n[nH]c(=O)c2cc3sccc3n12`: -0.2 (inactive).
For `CCN(CC)S(=O)(=O)c1ccc(C(=O)NCCn2c(C)cc3ccccc32)cc1` the value was 0.65 (inactive).
With `Cc1cccc(-n2nc(C)c3c(C)cc(=O)oc32)c1`, the z-score is -3.15 (active).
For the molecule `CCNCC(=O)Nc1ccc(NC(C)=O)cc1`, the z-score is 0.15 (inactive).
For `N#CC(c1ccc(F)cc1)N1CCOCC1` (configuration not stated), the z-score is -1.05 (inactive).
Consider `Cc1cnc(NC(=O)CSc2nc3sc4c(c3c(=O)n2C)CCCC4)s1`, for which the z-score is -1.2 (inactive).
Turning to `C(=C\c1ccccc1)/CNCCCN1CCOCC1`, the z-score was -0.45 (inactive).
With `CC(C)(C)c1ccc(CNCc2ccco2)cc1`, the z-score was 0.35 (inactive).
With `CCc1ccc(CCC(=O)O)cc1`, the z-score was 0.8 (inactive).
For `CCOC(=O)C(Cc1ccccc1)C(=O)Nc1cccc(C)n1` (configuration not stated), the z-score is -0.4 (inactive).
For `Cc1ccccc1C(=O)CC#N` the value was -3.2 (active).
As to `CC(=O)Nc1ccc(C(=O)N(C)Cc2cccc(F)c2)cc1`, the z-score is 1.3 (inactive).
Take `COC(=O)CC1=C(C(=O)OC)C2(C(=O)N1)C(C#N)=C(N)Oc1ccccc12` (configuration not stated): the z-score is 0.45 (inactive).

The values above are taken from PubChem BioAssay AID504770 (ICCB-Longwood Screening Facility, Harvard Medical School, 2011).
